Source: PubChem
Rows were chosen to be rich in hits. Some 2.5% of all compounds tested hit in one or more screens of this group.
14-3-3 Bad PPI: disrupts binding of bovine 14-3-3 zeta to phospho-Bad peptide. TR-FRET 14-3-3zeta/Dy647-pBad peptide displacement, 1 h. inhibition, % at 21.7 µM. 220,000 compounds, 0.71% hits;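 active = inhibition above about 70%, limit read from the data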;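 also: 0% = full 14-3-3 plus peptide FRET controls and 100% = background without 14-3-3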
Target sequence (P63103 whole entry, looked up): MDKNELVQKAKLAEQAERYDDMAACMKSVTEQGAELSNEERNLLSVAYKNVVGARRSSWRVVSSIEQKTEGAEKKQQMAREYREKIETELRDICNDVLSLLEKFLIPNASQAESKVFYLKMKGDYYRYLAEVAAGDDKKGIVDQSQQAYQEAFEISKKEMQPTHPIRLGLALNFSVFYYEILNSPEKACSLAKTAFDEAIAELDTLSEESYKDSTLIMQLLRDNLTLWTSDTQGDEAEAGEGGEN
Mcl1 Bid PPI: Mcl-1/Bid interaction inhibition; TR-FRET Mcl-1/Bid-Dy647 peptide binding, 1536-well; Q07820; 220,000 compounds, 0.97% hits; inhibition, % at 21.7 µM; AID 1021;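 active = compounds that cut the binding signal by more than half at the single screening dose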;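 also: His-tagged Mcl-1 with europium anti-His antibody binding Bid BH3 peptide; 0% = Mcl-1 plus peptide wells and 100% = peptide-only wells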
Bim-Mcl-1: inhibitors of Bim-Mcl-1 interaction, human; Q07820; Bead-based flow cytometry, Bim peptide-Mcl-1 binding; inhibition, % at 10 µM; 190,000 compounds, 0.1% hits; in the data active = inhibition above about 40%;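 also: 0% = no compound tracer wells and 100% = peptide blocker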
Mcl1-Noxa inh: Mcl-1/Noxa interaction inhibition. Q07820. TR-FRET Mcl-1/Noxa peptide binding, 2 h. inhibition, % at 21.7 µM. 220,000 compounds, 1.5% hits. AID 1022;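 active = compounds that cut the protein-peptide binding signal by more than 50% relative to plate controls in a single-dose test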;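 also: His-tagged Mcl-1 with rhodamine Noxa BH3 peptide and terbium anti-His antibody; 0% = Mcl-1 plus Noxa peptide wells and 100% = peptide-only wells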
MCL1 BIM primary: disrupts human MCL1 binding to BIM-BH3 peptide; inhibition, % at 10.9 µM; Q07820; GST-MCL1 / FITC-Bim-BH3 fluorescence polarization; AID 2057; 320,000 compounds, 0.68% hits;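 active = inhibition above the mean inhibition of all tested compounds plus 3 SD, set per campaign, cut at about 40% in these data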;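 also: 0% = DMSO wells and 100% = unlabeled Bim-BH3 peptide control; higher means more loss of mP so more displacement of Bim peptide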
Bcl-xL conf: Bcl-xL (human) inhibition, MCL1 counter-screen confirmation | shares compounds with MCL1 BIM primary | GST-Bcl-xL / FITC-Bim BH3 peptide FP binding | inhibition, % at 10.9 µM | 1,700 compounds, 54% hits | AID 2166;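 active = inhibition above a cutoff equal to the mean inhibition of all tested compounds plus 3 SD, cut at about 30% in these data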;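 also: 0% = DMSO wells and 100% = unlabeled Bim BH3 control peptide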
MCL1 BIM confirm: MCL1-BIM-BH3 interaction inhibition, confirmation. shares compounds with MCL1 BIM primary. GST-MCL1 / FITC-Bim-BH3 fluorescence polarization. inhibition, % at 10.9 µM. 1,700 compounds, 61% hits. AID 2168;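 active = inhibition above the average of all tested compounds plus 3 SD, cut at about 40% in these data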;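 also: 0% = DMSO wells and 100% = unlabeled Bim-BH3 control peptide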
Starred values were filed as active, the others as inactive; x = not tested or not shown; + = active, no number; [ ] = dose if it differs, or a comment.

SMILES	14-3-3 Bad PPI	Mcl1 Bid PPI	Bim-Mcl-1	Mcl1-Noxa inh	MCL1 BIM primary	Bcl-xL conf	MCL1 BIM confirm
NC(=O)c1ccsc1N	-10	-17	0	24	189*	11	2
O=C(O)C1Nc2c(Cl)cc(Cl)cc2C2C=CCC12 (configuration not stated)	x	x	x	x	105*	52*	91*
CCCCNC(=S)Nc1ccc(OC)nc1	-9	-41	-2	4	58*	43*	52*
Cc1ccc(CNC(=O)c2cc3c(=O)n4ccccc4nc3n(Cc3ccco3)c2=N)cc1	x	x	x	x	-3	x	x
CCOC(=O)c1cc(-c2ccc(/C=C3/C(=O)NC(=O)C(C#N)=C3C)o2)ccc1Cl	77*[fluorescence artefact?]	93*	2	102*	121*	105*	150*
O=C(CCO)c1ccc(O)cc1	75*	-23	-5	78*	75*	37*	80*
O=C(c1cccc(S(=O)(=O)Nc2ccccc2Cl)c1)N1CCCCCC1	x	x	x	x	-1	x	x
Cc1ccc(NC(=O)CN2C(=O)N/C(=C/c3cccn3-c3ccc(C(=O)O)cc3)C2=O)cc1	38	44	9	102*	79*	41*	85*
CC1(C)Oc2ccc(C(=O)NC3CCCC3)cc2N(CC(=O)NC2CCCCC2)C1=O	17	0	-1	3	54*	25	34
CCc1nc2oc3cc(OC)ccc3c(=O)c2c(=O)n1Cc1ccccc1	15	28	-7	9	-2	x	x
Cc1cc(NC(=O)CSc2nnc(CNc3ccc(F)cc3)n2C2CCCCC2)no1	-13	-112	-1	-15	6	x	x
CCN1c2ccccc2N(C)C1(C)c1ccccc1 (configuration not stated)	34	30	2	85*	94*	61*	98*
N#Cc1cc2c(=O)n3ccccc3nc2n(Cc2ccco2)c1=NC(=O)c1ccco1	-17	-32	3	11	75*	15	12
O=c1ccc2cc3c4c(c2o1)CCCN4CCC3	8	-15	5	10	105*	155*	182*
O=C(Nc1ccc(Nc2ccncc2)cc1)c1ccc(Nc2ccnc3ccc([N+](=O)[O-])cc23)cc1[N+](=O)[O-]	77*	90*	x	80*	43*	13	27
CCCCSc1ccc(NC(=O)c2cccnc2)cc1	-5	-8	-3	8	77*	3	9
Cc1cc2ccccc2n1CCNC(=O)COc1ccccc1	0	-38	1	6	63*	26	28
CCNC(=O)C(CC(C)C)NC(=O)C(CO)NC(=O)C1CCC(=O)N1 (configuration not stated)	-1	-25	x	-8	5	x	x
CC(=O)Nc1ccc(NC(=O)CSc2nccn2Cc2ccccc2)cc1	-12	-25	-2	-2	-1	x	x
O=C(CN1C(=O)/C(=C/c2ccco2)SC1=S)Nc1ccc(C(=O)O)c(O)c1	x	x	x	x	73*	30	48*
CCOC(=O)c1[nH]cnc1N=Nc1c(O)ccc2ccccc12	-6	-49	-1	24	93*	75*	84*
COc1ccc(-c2ccc(-c3nnn(CC(=O)N4CCOCC4)n3)cc2)cc1	44	2	0	9	3	x	x
CCN1CCN(c2ccc(S(=O)(=O)N3CCCCC3)cc2NC(=O)c2cccc(C)c2[N+](=O)[O-])CC1	x	x	x	x	-3	x	x
CC(/C=N/NC(=O)CN1CCN(Cc2ccc(Cl)cc2)CC1)=C\c1ccco1	-1	-7	-3	0	8	x	x
Cc1ccccc1OCC(=O)Nc1ccc2c(c1)Cc1ccccc1-2	30	-27	-1	-6	0	x	x
O=c1[nH]c(CSc2nnc3ccccn23)nc2ccccc12	7	-30	-1	1	8	x	x
Cc1oc(-c2ccc(Cl)cc2)nc1CSCC(=O)NC1CCN(Cc2ccccc2)CC1	x	x	x	x	-2	x	x
